Test results: PubChem BioAssay AID1259245 (Vanderbilt High Throughput Screening Facility, 2017)
Among all 40,000 compounds or so, about 1,400 (3.5%) were called active. This is one part of a sample in which actives are shown more often than they occur.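 How the source made its calls: active means any of four per-well response measures lying three or more SD from its plate-wide compound average, in either direction; inactive means the rest, inconclusive results apart.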

Target: Voltage-dependent calcium channel gamma-2 subunit (Mus musculus) + Glutamate receptor 2 (Rattus norvegicus) (UniProt O88602+P19491)
Sequence (O88602 whole entry, looked up): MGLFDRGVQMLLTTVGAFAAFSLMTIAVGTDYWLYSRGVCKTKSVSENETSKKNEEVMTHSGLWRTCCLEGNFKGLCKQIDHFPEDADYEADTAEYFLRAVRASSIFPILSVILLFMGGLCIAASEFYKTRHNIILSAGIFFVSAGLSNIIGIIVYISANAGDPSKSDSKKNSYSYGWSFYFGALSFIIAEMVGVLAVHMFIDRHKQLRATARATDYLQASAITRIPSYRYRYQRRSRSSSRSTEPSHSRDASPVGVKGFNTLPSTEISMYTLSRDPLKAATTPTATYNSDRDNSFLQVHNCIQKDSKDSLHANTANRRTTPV
Sequence (P19491 whole entry, looked up): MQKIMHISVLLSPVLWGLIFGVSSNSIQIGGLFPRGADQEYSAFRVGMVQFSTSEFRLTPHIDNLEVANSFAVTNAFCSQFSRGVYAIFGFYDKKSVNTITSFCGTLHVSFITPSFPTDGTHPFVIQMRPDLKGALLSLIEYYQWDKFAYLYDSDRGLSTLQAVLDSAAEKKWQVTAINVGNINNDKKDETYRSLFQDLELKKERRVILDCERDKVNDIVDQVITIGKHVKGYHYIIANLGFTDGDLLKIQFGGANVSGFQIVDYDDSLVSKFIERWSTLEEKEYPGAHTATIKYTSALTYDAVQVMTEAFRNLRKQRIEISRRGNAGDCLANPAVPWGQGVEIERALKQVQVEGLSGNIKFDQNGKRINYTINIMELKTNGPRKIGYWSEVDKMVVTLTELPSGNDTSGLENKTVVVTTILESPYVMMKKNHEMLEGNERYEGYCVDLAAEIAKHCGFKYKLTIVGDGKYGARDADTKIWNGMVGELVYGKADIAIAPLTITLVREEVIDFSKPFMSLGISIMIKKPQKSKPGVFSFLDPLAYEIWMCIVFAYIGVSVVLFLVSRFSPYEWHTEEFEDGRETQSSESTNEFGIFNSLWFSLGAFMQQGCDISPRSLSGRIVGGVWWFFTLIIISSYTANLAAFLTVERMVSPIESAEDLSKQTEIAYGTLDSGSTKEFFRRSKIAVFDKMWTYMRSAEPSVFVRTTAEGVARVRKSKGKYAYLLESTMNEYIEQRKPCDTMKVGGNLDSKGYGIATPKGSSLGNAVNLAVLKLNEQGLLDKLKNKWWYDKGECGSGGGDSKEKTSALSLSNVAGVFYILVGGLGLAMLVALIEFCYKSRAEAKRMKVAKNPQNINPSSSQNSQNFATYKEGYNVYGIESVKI
Assay: AMPAR-TARP gamma-2 complex positive or negative modulation – cell-based, membrane potential dye, primary screen (AID 1259245)
Conditions: HEK293 GluA2+stargazin, membrane potential dye (FDSS), glutamate EC50, at 30 µM, hits were called plate by plate, in both directions; compound max-min signal: compound-alone response (agonism); glutamate slope, % of max: measured here: glutamate response slope, % max

Structure (SMILES) | compound max-min signal | glutamate response, % of max | glutamate slope, % of max [%]
CCc1cccc(CC)c1NC(=O)Cn1nc(-c2ccco2)c2sc(N3CCCCC3)nc2c1=O | 0.0682 | 31.2% (inactive) | 54.8
COc1ccc(C(=O)Cn2nc(-c3ccco3)c3sc(N4CCOCC4)nc3c2=O)cc1OC | 0.102 | 27.5% (inactive) | 57
O=C(CCCc1ccccc1)N1CCN(c2ccc3nnc(-c4ccco4)n3n2)CC1 | 0.203 | 48.1% (inactive) | 68.2
O=C(NC(=S)Nc1ccc(S(=O)(=O)N2CCOCC2)cc1)c1sc2ccccc2c1Cl | 0.0349 | 29.8% (inactive) | 52.2
Cc1ccc(C(=O)Nc2cccc(N3CCCC3=O)c2)cc1[N+](=O)[O-] | 0.195 | 33.5% (active) | 54.6
COc1ccc2nc(N(CCN3CCOCC3)C(=O)c3cc4cc([N+](=O)[O-])ccc4s3)sc2c1 | 0.0573 | 31% (inactive) | 45.5
COC(=O)c1ccc(NC(=O)CSc2ccc(NC(=O)c3ccco3)nn2)cc1 | 0.0425 | 23.1% (active) | 46.9
COc1ccc(CCS(=O)(=O)Nc2ccc3c(c2)N(C(C)=O)CC3)cc1 | 0.0917 | 25.2% (inactive) | 47.2
Cc1ccccc1CN1C(=O)C2(c3ccccc31)N(c1ccc(F)c(F)c1)C(=O)CS2(=O)=O (stereo not given) | 0.109 | 63.6% (inactive) | 74.8
CSc1cccc(NC(=O)Cn2c(=O)n(C3CC3)c(=O)c3nscc32)c1 | 0.107 | 26.5% (inactive) | 50.3
COCCNC(=O)c1ccc(Oc2c(C)oc3cc(OC)ccc3c2=O)cc1 | 0.0907 | 9.44% (inactive) | 21.9
COc1cccc(NC(=O)c2ccc(=O)n(Cc3cccc(C(F)(F)F)c3)c2)c1 | 0.0915 | 23.5% (inactive) | 41.6
CC(C)NC(=O)Nc1ccc(CN2CCN(C)CC2)cc1 | 0.107 | 37% (inactive) | 57.1
CCN(CC)C(=O)C(=O)c1cn(CC(=O)N2CCOCC2)c2ccccc12 | 0.0509 | 31.2% (inactive) | 53.3
O=C(/C=C/c1ccccc1)Nc1ccc(CC(=O)N2CCCC2)cc1 | 0.119 | 31.3% (inactive) | 65.4
CCOc1ccccc1NC(=O)CSc1cc(N2CCC(C(=O)NC3CC3)CC2)ncn1 | 0.107 | 24% (inactive) | 50.5
CCS(=O)(=O)N1CCCc2cc(NS(=O)(=O)c3cc(C)c(OC)c(C)c3)ccc21 | 0.0675 | 32.7% (active) | 46.4
Cn1cccc1C(CNC(=O)C(=O)Nc1ccccc1F)N1CCOCC1 (stereo not given) | 0.0712 | 30.1% (inactive) | 55
CC(=O)c1sc(NC(=O)C2CCCN(S(C)(=O)=O)C2)nc1-c1ccccc1 (stereo not given) | 0.126 | 21.7% (inactive) | 40.2
O=C(c1ccc(Cl)c(N2C(=O)CCS2(=O)=O)c1)N1CCc2ccccc2C1 | 0.0843 | 26.4% (inactive) | 47.6
O=S(=O)(NC1(c2nc(-c3ccsc3)no2)CCCCC1)c1ccccc1 | 0.127 | 19.9% (active) | 36.2
COc1ccc(NC(=O)COc2ccccc2F)cc1N1CCCCC1=O | 0.0429 | 20.8% (inactive) | 35.3
C=CCN1CC(c2nc3ccccc3n2Cc2cccc(Cl)c2)CC1=O (stereo not given) | 0.132 | 29.6% (active) | 36.6

Structure (SMILES) | compound max-min signal | glutamate response, % of max | glutamate slope, % of max [%]
CCOC(=O)N1CCc2c(sc(NC(=O)c3ccccc3Cl)c2-c2nc3ccccc3s2)C1 | 0.11 | 43.3% (inactive) | 61.3
CCCCN1CC(c2nc3ccccc3n2CCOc2ccc(C)cc2)CC1=O (stereo not given) | 0.135 | 45.7% (inactive) | 78.7
CCCN(CCC)S(=O)(=O)c1cc([N+](=O)[O-])ccc1C | 0.0514 | 71% (active) | 88.7
COc1ccc(OC)c2sc(N(CCN3CCOCC3)C(=O)c3cccs3)nc12 | 0.221 | 45.8% (inactive) | 65.3
Cc1cc(NC(=O)c2ccc3c(c2)OCO3)n(-c2nc3c(cnn3-c3cccc(Cl)c3)c(=O)[nH]2)n1 | 0.15 | 27.3% (active) | 36
COc1cccc(C(=O)Nc2nnc(-c3ccc(OC)c(OC)c3)o2)c1 | 0.128 | 35.2% (inactive) | 53.9
CCCOC(=O)CC1C(=O)NCCN1C(=S)NC(=O)c1cccc(Cl)c1 (stereo not given) | 0.102 | 20% (inactive) | 39.3
COc1ccc(S(=O)(=O)Nc2ccc3c(c2)CCCN3S(C)(=O)=O)cc1C | 0.0764 | 41% (inactive) | 56.8
Cn1cc(C(=O)NCc2c(F)cccc2F)nn1 | 0.0862 | 93.4% (active) | 99.8
CSc1ccccc1C(=O)NCC(C)(O)C1CC1 (stereo not given) | 0.0943 | 38.3% (inactive) | 57.1
COc1cc(NS(=O)(=O)c2ccc(NC(=O)c3ccc(S(=O)(=O)N4CCOCC4)cc3)cc2)ncn1 | 0.0995 | 43.4% (inactive) | 72.4
Cc1ccc(S(=O)(=O)N2CCCCC2CCN)cc1 (stereo not given) | 0.0595 | 35.1% (inactive) | 57.7
Cc1nc(NC(=O)c2ccc3c(c2)CCCC3)sc1C | 0.129 | 29.7% (inactive) | 50.6
CCOc1ccccc1Nc1nnc(Cc2ccc(OC)cc2)c(=O)[nH]1 | 0.0678 | 46% (inactive) | 67.9
COc1ccccc1OCC(=O)Nc1cc(C(=O)N2CCOCC2)cn(C)c1=O | 0.134 | 36.2% (inactive) | 63
O=C(NC(C(=O)N1CCCCC1)C12CC3CC(CC(C3)C1)C2)c1ccc(F)cc1 (stereo not given) | 0.0524 | 56.1% (active) | 79.2
CC(C)c1ccc(NC(=O)C(=O)NCCN2CCN(c3ccc(Cl)cc3)CC2)cc1 | 0.121 | 29.8% (inactive) | 55.1
C=CCOC(=O)COc1ccc2c(c1)O/C(=C\c1cc(OC)ccc1OC)C2=O | 0.106 | 58.4% (inactive) | 60.4
COc1ccc(C(=O)N2CCc3cc(S(=O)(=O)NC4CCCC4)ccc32)cc1 | 0.109 | 49% (inactive) | 67.4
COc1cc2nc(NC(=O)c3cc(C)no3)sc2cc1OC | 0.204 | 26.9% (inactive) | 48.6
O=C(NC1CCCCCC1)c1ccc(S(=O)(=O)c2ccccc2)nc1 | 0.0387 | 28.2% (inactive) | 47.7
COC(=O)c1ccsc1NC(=O)CC1Sc2ccccc2NC1=O (stereo not given) | 0.0707 | 30.1% (inactive) | 49.8
